# Bioassay records from PubChem.
# An excerpt weighted towards active compounds, which were near 2.2% of everything screened.
# ANO1 block: TMEM16A chloride channel inhibitors, primary screen, cell-based, HTS; HEK293 TMEM16A/YFP iodide influx fluorescence, ionomycin; normalized B-score (activity score, 25-100; higher = stronger inhibition) at 10 µM; 310,000 compounds, 1.2% hits;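 active = ratio plate-corrected score three or more library SD toward inhibition, starting fluorescence score within five deviations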;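 also: score derived from kinetic fluorescence span divided by baseline fluorescence per well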
# TLR4-MyD88 BLA: inhibitors of TLR4-MyD88 association in cells, primary screen, cell-based, HeLa CL3-4, BLA complementation, FRET ratio. Toll-like receptor 4 (Homo sapiens) + Myeloid differentiation primary response protein …. HeLa CL3-4 TLR4/MyD88 BLA complementation. inhibition, % at 8.4 µM. 200,000 compounds, 0.18% hits. AID 861, 2007; in the data active = inhibition above about 25%;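 also: 0% = vehicle and 100% = reference inhibitor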
# NOD2-RIPK2 inh: NOD2-RIPK2 binding disruptors in cells, primary screen, fluorescence, CHO cells, BLA complementation | Receptor-interacting serine/threonine-protein kinase 2 (Homo sapiens), O43353 | 360,000 compounds, 0.38% hits | CCF4 ratio | inhibition, % at 4.98 µM | AID 624267, 2012; in the data active = inhibition above about 21%;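 also: 0% = vehicle only and 100% = reference blocker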
# ANO1 activ: TMEM16A chloride channel activators or potentiators, primary screen, cell-based, HTS; Anoctamin-1 (Mus musculus), Q8BHY3; HEK293 TMEM16A/YFP-H148Q/I152L, iodide quench fluorescence; hits give low values; B-score at 10 µM; 340,000 compounds, 0.3% hits; AID 623877, 2012;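 active = fluorescence-ratio B-score plate-corrected deviation score at least 3 library SD below zero, with starting fluorescence score within 5 deviations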;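 also: channel opened by trigger with iodide after compound preincubation; score built on the fluorescence ratio of max minus min over baseline; more negative score means more quench and so TMEM16A activation or potentiation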
# TLR9-MyD88 inh: inhibitors of TLR9-MyD88 association in cells, primary screen, cell-based, CHO, BLA complementation, fluorescence; inhibition, % at 4.98 µM; Toll-like receptor 9 (Homo sapiens) + Myeloid differentiation primary response protein …; 340,000 compounds, 0.21% hits; CCF4 FRET ratio;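 active = inhibition above the mean over all tested compounds plus 3 SD, cut at about 21% in these data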;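 also: 0% = DMSO only wells and 100% = clavulanate BLA inhibitor control wells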
# GRK2 aptamer HTS: compounds blocking aptamer binding on GRK2 – biochemical, human GRK2, bead flow cytometry, HTS, primary screen; Beta-adrenergic receptor kinase 1 (Homo sapiens), P25098; FAM-aptamer displacement from GRK2; inhibition of aptamer binding, % at 10 µM; 330,000 compounds, 0.59% hits; AID 488847, 2010;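 active = inhibition of aptamer binding above 40%, roughly 3 SD of noise, on plates passing a quality check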;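 also: median bead fluorescence of bound FAM aptamer so fluorescent compounds give negative values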
# GRK2 inh confirm: GRK2 aptamer-displacing inhibitors, retest, confirmation, biochemical, cherry pick 1, bead flow cytometry; shares compounds with GRK2 aptamer HTS; bead-bound GRK2, FAM-aptamer displacement; aptamer displacement, % at 10 µM; 2,000 compounds, 4% hits; AID 504451, 2011;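 active = aptamer displacement above 40%, near three times the noise of non-fluorescent compounds, on plates passing quality checks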;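 also: negative values mostly reflect intrinsic compound fluorescence rather than true enhancement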
# FAM quench CP1: quenches fluorescent RNA aptamer, GRK2 hit artifact; fluorescence response (% of DMSO), % at 10 µM; shares compounds with GRK2 aptamer HTS; Carboxyfluorescein RNA aptamer on beads, flow cytometry quenching; hits give low values; 2,000 tested, under 10 active;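 active = compounds that quench the bead-bound fluorescent RNA probe, cutting fluorescence to under half of the solvent control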;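 also: counterscreen run without GRK2 so only probe quenching by compound is measured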
# GRK2 CP2: GRK2 aptamer-displacing inhibitors, hit retest, confirmation, biochemical, cherry pick 2, bead flow cytometry. shares compounds with GRK2 aptamer HTS. bead-bound GRK2, FAM-aptamer displacement. inhibition of aptamer binding, % at 10 µM. 360 tested, under 10 active. AID 504782, 2011;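 active = inhibition of aptamer binding above 40%, about triple the noise seen with nonglowing compounds, on plates passing quality control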;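 also: negative values mostly come from compounds that fluoresce themselves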
# FAM quench SP: counter-screen for GRK2 binding hits: quenchers of fluorescent RNA aptamer | AID 588494 | carboxyfluorescein RNA aptamer beads, flow cytometry quenching; hits give low values | fluorescence response vs DMSO, % at 10 µM | shares compounds with GRK2 aptamer HTS | 360 tested, under 10 active;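 active = response vs DMSO under 50%, meaning signal dropped by over half, treated as fluorescence quencher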;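 also: labelled aptamer on streptavidin beads without GRK2 as a quench counter-screen; 100% = bead fluorescence of DMSO wells and lower means quenching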
# The depositor's hits bear a star; i = inactive; ? = inconclusive; · = no result shown.
SMILES,ANO1 block,TLR4-MyD88 BLA,NOD2-RIPK2 inh,ANO1 activ,TLR9-MyD88 inh,GRK2 aptamer HTS,GRK2 inh confirm,FAM quench CP1,others
COc1ccc(OC)c(CN2C(=O)CN(S(C)(=O)=O)CC2(C)C(=O)Nc2c(C)cccc2C)c1 (stereo unspecified),·,·,-5.9,·,·,·,·,·,
Nc1ccc(O)c2c1C(=O)c1ccccc1C2=O,i,14.1,10.0,i,-1.7,41.0*,0.8,93.5,
CCNc1nc(-c2sc(NC(=O)C(C)(C)C)nc2C)c(-n2cc(-c3ccccc3)nn2)s1,·,·,-3.9,·,·,·,·,·,
O=C(NCc1ccco1)c1nc2nc(-c3cccs3)cc(C(F)(F)F)n2n1,i,-1.0,10.8,i,1.3,42.0*,1.5,99.4,
CC(C)c1ccc(C(=O)N2CCCCC2c2cc(C(=O)NCc3cccnc3)no2)cc1 (stereo unspecified),·,·,-10.0,·,·,·,·,·,
O=C(Nc1cccc(OC(F)(F)F)c1)C1Cc2c(-c3cccc(F)c3)ccnc2O1 (stereo unspecified),·,·,-3.6,·,·,·,·,·,
COc1ccccc1N1CCN(Cc2nc3ccccc3c(=O)n2CC(C)=O)CC1,i,11.5,-12.9,i,0.7,0.0,·,·,GRK2 CP2=15.6;FAM quench SP=?
O=C(/C=C/c1ccc(Br)o1)OCc1nc2ccsc2c(=O)[nH]1,i,·,6.2,i,-0.5,88.0*,16.3,98.6,
C/C(=N\NC(=O)c1cccs1)c1ccc2ccccc2c1,i,·,-0.8,i,0.6,12.0,0.8,101.8,
CN(Cc1ccccc1)C(=O)c1[nH]cnc1C(=O)Nc1cccc(Cl)c1,·,·,7.1,i,-4.2,0.0,0.8,102.0,
COc1ccc(OC)c(Nc2nc(NCc3ccco3)c3ccccc3n2)c1,i,·,3.5,i,-11.9,46.0*,-1.6,96.7,
O=c1[nH][nH]c2c1C(c1ccc(Cl)c(Cl)c1)OC(CCc1ccccc1)C2 (stereo unspecified),·,·,-4.0,·,·,·,·,·,
Cc1cc(C(=O)COC(=O)c2ccc(NC(=O)CC#N)cc2)c(C)n1CCc1ccc(F)cc1,·,·,-0.4,i,7.1,57.0*,1.6,98.3,
Cc1cccc(Cn2c(=O)oc3ccc(C)cc32)c1,i,·,-0.6,i,3.6,68.0*,-2.3,98.4,
Cc1cc(C(=O)N2CCc3ccccc32)c2cc(F)ccc2n1,i,2.4,-1.7,i,4.0,76.0*,2.2,102.3,
COC(=O)c1cccc(C(=O)N2CCCC(CCC(=O)N(C)CCc3ccccn3)C2)c1 (stereo unspecified),i,·,-6.2,i,2.5,0.0,·,·,
O=c1cc(CN2CCN(Cc3ccc(F)cc3)C(CCO)C2)[nH]c2ccccc12 (stereo unspecified),i,·,4.0,i,-3.2,41.0*,·,·,GRK2 CP2=1.4;FAM quench SP=99.0
Cc1noc(C)c1COc1ccc(C(=O)NNC(=O)c2ccccc2)cc1,i,·,2.3,i,1.9,100.0*,0.5,107.2,
